Counter-ions that a name gives are not always drawn. ± gives the standard deviation.

The experiment relates to Jurkat. Put plainly: cell count relative to DMSO control (fraction of control); higher = more cells (less growth inhibition). Conditions: 48 h.
Compound `CC[C@@H]1C(=O)OC[C@@H]1Cc1cncn1C` [Pilocarpine·HCl] (concentration: 25 µM) had a cell count of 0.246 ± 0.11.

`Nc1ccn([C@@H]2O[C@H](CO)[C@@H](O)C2(F)F)c(=O)n1` [Gemcitabine·HCl] (concentration: 25 nM) displayed a cell count of 0.427 ± 0.09.

Regarding `NC[C@@H]1O[C@H](O[C@H]2[C@@H](O)[C@H](O[C@@H]3[C@@H](O)[C@H](N)C[C@H](N)[C@H]3O[C@H]3O[C@H](CO)[C@@H](O)[C@H](O)[C@H]3N)O[C@@H]2CO)[C@H](N)[C@@H](O)[C@@H]1O` [Paromomycin Sulfate] (concentration: 25 µM), the cell count was 0.773 ± 0.041.

In turn, `CCC(=O)O[C@]1(C(=O)CCl)[C@@H](C)C[C@H]2[C@@H]3C[C@H](F)C4=CC(=O)C=C[C@]4(C)[C@@]3(F)[C@@H](O)C[C@@]21C` [Halobetasol Propionate] (concentration: 25 µM) showed a cell count of 0.883 ± 0.12.

For the compound `CCN(CC)CCOC(=O)C1(C2CCCCC2)CCCCC1` [Dicyclomine·HCl] (concentration: 25 µM), the cell count turned out to be 0.922 ± 0.054.

The compound `O=C(O)[C@H]1/C(=C/CO)O[C@@H]2CC(=O)N21` [Clavulanate Potassium] (concentration: 25 µM) gave a cell count of 0.787 ± 0.095.

In the case of `CC(C)C(=O)OCC(=O)[C@@]12O[C@H](C3CCCCC3)O[C@@H]1C[C@H]1[C@@H]3CCC4=CC(=O)C=C[C@]4(C)[C@H]3[C@@H](O)C[C@@]12C` [Ciclesonide] (concentration: 2.5 µM), the cell count was 0.838 ± 0.08.

Compound `Clc1ccc(CO/N=C(\Cn2ccnc2)c2ccc(Cl)cc2Cl)c(Cl)c1` [Oxiconazole Nitrate] (concentration: 25 µM) registered a cell count of 0.87 ± 0.18.

Values taken from the supplement of paper PMC4709259.
